Experimental data as given in PubChem BioAssay AID651919 (Sanford-Burnham Center for Chemical Genomics, 2012).

Biological target: C-X-C chemokine receptor type 6 (Homo sapiens) (UniProt O00574)
Test: CXCR6 and CXCR5 receptor antagonist panel, profiling panel, selectivity assay for CXCR6 antagonist project, cell-based, CHO-K1 PathHunter beta-arrestin, luminescence, set 4 (AID 651919)
Conditions: run 4, at 79 µM (top of the series)

C-X-C chemokine receptor type 6 (Homo sapiens), sequence (O00574 whole entry, looked up): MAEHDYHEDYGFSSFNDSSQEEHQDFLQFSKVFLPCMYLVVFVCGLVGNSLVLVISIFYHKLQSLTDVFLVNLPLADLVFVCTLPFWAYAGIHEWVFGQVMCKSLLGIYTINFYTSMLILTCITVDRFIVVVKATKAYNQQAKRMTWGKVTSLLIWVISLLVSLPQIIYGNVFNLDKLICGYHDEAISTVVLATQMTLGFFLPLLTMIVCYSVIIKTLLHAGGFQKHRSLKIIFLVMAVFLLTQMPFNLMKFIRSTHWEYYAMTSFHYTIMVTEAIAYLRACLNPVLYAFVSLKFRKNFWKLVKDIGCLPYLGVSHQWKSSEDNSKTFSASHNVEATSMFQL

Q: Which inhibition does the source give for `COc1cc(C(=O)NC2CC3CCCC(C2)N3CC(=O)Nc2ccccc2)cc(OC)c1OC` (configuration not stated) here?
A: 92.9%

Q: How did the inhibition turn out when `COc1cc(C(=O)NC2CC3CCCC(C2)N3CC(=O)Nc2ccccc2Cl)cc(OC)c1OC` (configuration not stated) was run?
A: 99%
